Compound activity as filed in PubChem BioAssay.
Only some compounds are listed: those with a hit (about 3.3% of all), similar ones and a draw of the others.
D3 antag – D3 dopamine receptor (human) antagonism; P35462; D3R cells, DiscoveRx beta-arrestin luminescence, antagonist mode; active compounds read low; max response, negative = inhibition, %; 360,000 compounds, 2.5% hits; AID 652054; in the data active means max response below about -50%; inconclusive means no clear call, values can overlap the other calls; further: on the % scale 0 is the no-effect control and ±100 the full control effect
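Cells expressing the human receptor were seeded at 1500 cells/well, incubated overnight at 37 degrees C in 5% CO2, then exposed to library compounds with dopamine controls for 90 minutes at 37 degrees C before luminescent detection.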
D3 ag – D3 dopamine receptor (human) agonism; max activation, %; D3R DiscoveRx beta-arrestin cells, luminescence, 90 min; P35462; 410,000 compounds, 0.58% hits; AID 652048; in the data active means max activation above about 30%; further: 0% is about no effect
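Agonist mode: compounds and dopamine controls were applied to plated cells for 90 min at 37 degrees C after an overnight attachment at 1500 cells/well. Luminescent read-out followed 30 - 60 minutes at room temperature with DiscoveRx detection reagent.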
LDHA inh – inhibitors of human lactate dehydrogenase A; P00338; purified LDHA, NADH/diaphorase-resazurin fluorescence; active compounds read low; activity change, % (values are at about 110 or 230 µM); 480,000 compounds, 0.15% hits; in the data active means activity change below about -30%; inconclusive means mostly about -25% to -30%;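 further: plate controls were DMSO wells for no effect and wells without enzyme for full effect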
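LDH5 2 nM; NADH 0.06 mM, pyruvate 0.2 mM; 200 mM Tris pH 7.4, EDTA, Tween-20; 5 min RT. Detection: diaphorase 0.133 mg/mL + resazurin 37 µM, fluorescence ex540/em590 at 0 and 20 min; normalized to enzyme-free and DMSO wells.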
PI5P4Ka inh – inhibitors of human PI5P4K alpha; PI5P4Kalpha enzyme, ADP-Glo luminescence, 60 min; active compounds read low; 330,000 compounds, 1.2% hits; AID 652105; max response, %; P48426; active means max response of -50% or lower; inconclusive means between -30% and -50%; inactive means -30% or higher; further: value at the top dose of about 77 µM; on the % scale 0 is the no-effect control and ±100 the full control effect
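ADP-Glo luminescence end-point after a 60 min room-temperature kinase reaction. PI5P4Kalpha and substrate in HEPES pH 7.4 buffer with EGTA, 0.1% CHAPS and 5% DMSO; ATP at 5 microM final.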
PI4K2A inh – blocks human PI4K2A kinase activity. Q9BTU6. purified PI4K2A, ADP-Glo luminescence, 1 h; active compounds read low. activity change, negative = inhibition, % at 76.9 µM. 420,000 compounds, 0.13% hits; in the data active means activity change below about -50%; inconclusive means mostly about -30% to -49%;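 further: -100% = wells without enzyme as full effect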
Target sequence (Q9BTU6 whole entry, looked up): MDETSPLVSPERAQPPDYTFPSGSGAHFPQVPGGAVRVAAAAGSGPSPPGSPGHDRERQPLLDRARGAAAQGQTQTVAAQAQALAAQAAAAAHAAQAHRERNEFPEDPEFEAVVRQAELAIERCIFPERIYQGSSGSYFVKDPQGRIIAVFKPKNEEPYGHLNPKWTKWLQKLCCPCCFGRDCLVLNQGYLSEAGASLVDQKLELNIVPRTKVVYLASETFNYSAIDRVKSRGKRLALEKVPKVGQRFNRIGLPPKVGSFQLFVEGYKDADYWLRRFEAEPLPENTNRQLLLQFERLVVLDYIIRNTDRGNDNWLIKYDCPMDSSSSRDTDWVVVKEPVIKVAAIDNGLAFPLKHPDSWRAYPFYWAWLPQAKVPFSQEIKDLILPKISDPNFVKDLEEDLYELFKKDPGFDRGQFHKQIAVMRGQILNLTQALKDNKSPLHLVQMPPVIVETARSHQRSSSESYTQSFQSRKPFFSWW
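ADP-Glo luminescence measured ADP generated by PI4K2A enzyme (4 ug/mL before mixing) with 1.2 mM PI substrate (pre-mix) and 300 microM ATP (pre-mix). Tris pH7.5 buffer with MgCl2, Triton X-100; 1 h reaction at ambient temperature.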
* hit, by the source's call; ? = inconclusive; . = no result shown.

SMILES	D3 antag	D3 ag	LDHA inh	PI5P4Ka inh	PI4K2A inh
O=C(O)c1cccc(NC(=S)NC(=O)c2ccc(-c3ccccc3)cc2)c1	12.6	7.2	-0.2	1.6	2.8
CCCCOc1ccc(-c2c(C(=O)Nc3ccccc3)c(C)[nH]c(=S)c2C#N)cc1	-15.6	3.0	-1.2	-53.3*	-5.3
CC1CC(=S)Nc2ccccc2S1 (stereo not given)	-76.7*	-1.8	-7.8	1.5	0.5
Cc1ccc(NC2=C(N3CCCCC3)C(=O)c3ccccc3C2=O)cc1	-62.6*	-12.1	21.7	.	-24.9
c1cncc(-c2nnc(-c3ccco3)o2)c1	-107.8*	2.3	-1.6	.	5.1
CCc1cc2c(=O)c(-c3cnn(-c4ccccc4)c3)c(C)oc2c(CN2CCCCC2)c1O	0.8	36.7*	-3.2	.	1.5
O=C(NC(c1ccccc1)c1ccsc1)C1CCN(Cc2ccccc2)CC1 (stereo not given)	?	-18.4	-6.4	4.1	6.8
COC(=O)c1cccc(COC(=O)Cn2cnc3c2c(=O)n(C)c(=O)n3C)c1	.	.	-1.7	.	.
Cc1c(Cl)cccc1NC(=O)Cn1cnc2c1c(=O)n(C)c(=O)n2C	.	.	5.1	.	.
CN(C)CCOCCOc1ccc(Cl)cc1C(C)(C)C	?	-12.2	-9.1	11.7	-1.0
O=C1C(=Cc2ccccc2O)SC(=S)N1CCCN1CCOCC1	15.7	2.0	-1.2	-68.9*	-3.8
CCCc1cc(=O)n2[nH]c(NC(=O)CC(C)C)nc2n1	.	.	-4.0	.	.
O=C(NCc1ccccc1)c1cccc(COc2cc(Cl)ccc2Cl)c1	-71.6*	-5.0	-3.0	14.1	1.0
COCc1c(C(=O)N2CCN(Cc3nc4ccccc4s3)CC2)oc2ccccc12	24.8	7.0	-32.6*	6.3	-2.5
CCc1ccc(S(=O)(=O)NCCc2coc(-c3ccccc3)n2)cc1	.	.	-2.3	.	.
CCCCCCNC(=O)c1cccc(NC(=O)c2ccccc2)c1	.	.	6.7	.	.
COc1cc2c(-c3ccccc3Cl)nc3c(c(C)nn3-c3ccccc3)c2cc1OC	.	59.4*	-1.9	.	2.1
Cc1ccc([C@H]2C(C(=O)O)=CC[C@@H](c3ccc(Cl)cc3)N2S(=O)(=O)c2ccc(C)cc2)cc1	-51.3*	-7.7	7.0	8.3	1.0
COc1cccc(NC(=O)c2sc(-c3ccco3)nc2-c2ccccc2)c1	.	.	-8.2	.	.
NNc1c(F)c(F)c(Br)c(F)c1F	.	.	-2.3	.	.
CC(C)c1nc(Cn2cnc3c2c(=O)n(C)c(=O)n3C)cs1	.	.	3.1	.	.
COc1ccc2c(COC(=O)c3ccc(OCC4CCCO4)cc3)cc(=O)oc2c1 (stereo not given)	.	.	-0.2	.	.
CCCNC(=O)C(C)Sc1ncc(-c2ccc(Cl)cc2)o1 (stereo not given)	.	.	1.1	.	.
Oc1cccc(/C=C/c2nc(-c3ccc(F)cc3)cs2)c1	.	.	2.5	.	.
O=C(COC(=O)c1ccc2ccccc2n1)Nc1cccc(S(=O)(=O)NC2=NCCCCC2)c1	-4.8	-3.5	-1.8	-5.9	-1.2
SMILES	D3 antag	D3 ag	LDHA inh	PI5P4Ka inh	PI4K2A inh
Cc1cn([C@H]2C[C@H](O)[C@@H](/C=C/C(=O)NCc3ccccc3)O2)c(=O)[nH]c1=O	-5.7	-1.3	-11.8	2.0	-3.0
CCCC(C)c1oc(=O)cc(O)c1C (stereo not given)	-2.9	60.4*	-0.3	-19.4	1.5
CCN(Cc1nc2ccccc2c(=O)[nH]1)C(=O)c1cc(C2CC2)nn1-c1ccccc1	2.1	4.8	-2.0	-3.9	4.6
OC1c2cc(Cl)cc(Cl)c2N=C2CCCN21 (stereo not given)	-59.3*	-11.7	-0.4	2.1	.
C[N+](C)(C)CCC(=O)N1C/C(=C/c2ccccc2)C(=O)/C(=C\c2ccccc2)C1	11.6	1.3	-8.9	-4.8	-26.7
O=C(N/N=C/c1coc2ccccc2c1=O)c1cc(Br)c(O)c(Br)c1	-9.4	4.0	-3.1	-70.2*	1.3
O=C(COC(=O)/C=C/C(=O)OCC(=O)NC12CC3CC(CC(C3)C1)C2)NC12CC3CC(CC(C3)C1)C2	-58.7*	-22.3	-5.7	1.0	-0.9
COc1ccc(C(CNC(=O)COc2ccc(Br)cc2F)N2CCCC2)cc1 (stereo not given)	-76.2*	-35.5	-1.3	-4.7	2.2
CC1(Oc2cccc(F)c2)CCN(Cc2ccc3ccccc3c2)C1 (stereo not given)	-117.2*	-11.0	-4.0	17.2	0.2
CCc1nc2ccccc2c(C(=O)OCC(=O)Nc2cccc(S(=O)(=O)N3CCOCC3)c2)c1C	104.7	33.2*	3.0	.	1.2
